# Measurements from PubChem BioAssay (NCI).
# Compounds without any hit were thinned out: in the full panel of roughly 83,000, 20% have a hit.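 Negative percent growth values reflect cell death: -40 means 40% of the cells present at the start died, and -100 means all died.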 Values without a mark were called inactive. Activity calls are given as the source filed them. Rule for the calls: active = growth percent below 10; inactive = the rest.
# Test system: K-562 leukemia
# Experiment: NCI-60 one-dose screen, 48 h (100 = growth as untreated, 0 = no growth, -100 = all killed)
# Settings: 10 µM unless noted
row,Structure (SMILES),growth
1,Cc1ncc(-c2ccnc(Nc3ccc(S(C)(=O)=O)cc3)n2)n1C(C)C,3.66% (active)
2,C/C=C/C=N/NC(=S)Nc1ccccc1,88.9%
3,Cc1nn(-c2ccccc2)c2c1N=c1s/c(=C\c3cn(-c4ccccc4)nc3-c3ccc(Cl)cc3)c(=O)n1C(C)N2 (stereo not drawn),119%
4,COc1cc2c(cc1OCCCN1Cc3ccc(OCCCCC(=O)N4CCC(CCN5CCCC5)CC4)cc3C1)N=C(N)C21CCCC1,4.85% (active)

# Test system: MALME-3M melanoma
# Experiment: as above
# Settings: 10 µM unless noted
row,Structure (SMILES),growth
1,COc1cccc2cc(-c3nc(C4CCC(C(=O)O)CC4)n4ncnc(N)c34)[nH]c12 (stereo not drawn),-12% (active)
2,CNC(=O)c1cc(Oc2ccc3nc(NC(=O)Nc4ccc(Cl)c(C(F)(F)F)c4)sc3c2)ccn1,-21.1% (active)
3,C[C@@H](Oc1cc(-n2cnc3ccc(CN4CCN(C)CC4)cc32)sc1C(N)=O)c1ccccc1C(F)(F)F,21%
4,Oc1ccc(C(c2ccc(O)cc2)C(Cl)(Cl)Cl)cc1,134%
5,C[C@H](NC(=O)c1c(N)nn2cccnc12)c1cc2cccc(C#Cc3cnn(C)c3)c2c(=O)n1-c1ccccc1,50.1%
6,COc1cc(CCc2cc(NC(=O)c3ccc(N4C[C@@H](C)N[C@@H](C)C4)cc3)n[nH]2)cc(OC)c1,26.6%
7,CNC(=O)CN1CCC(Oc2cc3c(Nc4cccc(Cl)c4F)ncnc3cc2OC)CC1,91.1%
8,Cc1oc2c(C(=O)N/N=C\c3ccc(O)cc3O)c[nH]c2c1C,5.32% (active)
9,CCCCCc1ccc(C)cc1OC(=O)CCl,90.9%
10,COc1cc2ncnc(Oc3cccc(NC(=O)Nc4cc(C(C)(C)C(F)(F)F)on4)c3)c2cc1OC,2.64% (active)
11,COc1cc(Nc2ncc3c(n2)-c2ccc(Cl)cc2C(c2c(F)cccc2OC)=NC3)ccc1C(=O)O,72.4%
12,CC[C@H](Nc1ncnc2nc[nH]c12)c1nc2cccc(F)c2c(=O)n1-c1ccccc1,88.9%
13,CN1CCN(CCOc2cc(OC3CCOCC3)c3c(Nc4c(Cl)ccc5c4OCO5)ncnc3c2)CC1,98.3%
14,Nc1nc(Nc2ccccc2)c(C=Nc2ccccc2)c(=O)[nH]1,103%
15,CNC(=O)c1cc(Oc2cccc3nc(Nc4ccc(Oc5ccccc5)cc4)ccc23)ccn1,78.2%
16,CN1CC[C@@H](c2c(O)cc(O)c3c(=O)cc(-c4ccccc4Cl)oc23)[C@@H]1CO,-46.8% (active)
17,Cc1[nH]n(C(N)=S)c(=O)c1N=Nc1ccc(S(=O)(=O)Nc2ccncn2)cc1,137%
18,COCCN1CCN(Cc2ccc(-c3n[nH]c4c3C(=O)c3c(NC(=O)NN5CCOCC5)cccc3-4)cc2)CC1,-63.1% (active)
19,CN(c1ncccc1CNc1nc(Nc2ccc3c(c2)CC(=O)N3)ncc1C(F)(F)F)S(C)(=O)=O,-14.4% (active)
20,COc1cc(N2CCC(N3CCN(C)CC3)CC2)ccc1Nc1ncnc(Nc2ccccc2S(=O)(=O)C(C)C)n1,106%

row,Structure (SMILES),growth
1,O=C(COc1ccc(/C=C2\Cc3ccc(Cl)cc3C2=O)cc1)Nc1nccs1,126%
2,O=C(c1ccc(/C=C/c2n[nH]c3ccccc23)cc1)N1CCNCC1,10.4%
3,O=C(O)C1(Cc2cccc(Nc3nccs3)n2)CCC(Oc2cccc(Cl)c2F)CC1 (stereo not drawn),77.5%
4,Cc1cc(O)cc(-c2c(-c3ccnc(-c4cccnc4)c3)cnn2C)c1,49.7%
5,Cc1c(CN2CCN(C(=O)[C@H](C)O)CC2)sc2c(N3CCOCC3)nc(-c3cnc(N)nc3)nc12,-52.3% (active)
6,CN1CCN(c2ccc(C(=O)Nc3n[nH]c4ccc(Cc5cc(F)cc(F)c5)cc34)c(NC3CCOCC3)c2)CC1,-83.4% (active)
7,C#Cc1cccc(Nc2ncnc3cc(OCCOC)c(OCCOC)cc23)c1,67.6%
8,COc1ccc(Nc2ncccc2NC(=O)c2cn(Cc3cccc(Oc4ccccc4)c3)nn2)cc1,85.8%
9,O=C1NC(=O)[C@@H](c2cn3c4c(cccc24)CCC3)[C@@H]1c1c[nH]c2ccccc12,59.7%
10,Cc1cc(-c2cc(O)ccc2Cl)cc2nnc(Nc3ccc(OCCN4CCCC4)cc3)nc12,-68.4% (active)
11,C=CCN(/C=C1/C(=O)O[C@H](COC)[C@@]2(C)C1=C(O)C(=O)C1=C2[C@H](OC(C)=O)C[C@]2(C)C(=O)CC[C@@H]12)CC=C,-1.8% (active)
12,CNC(=O)c1nn(C)c2c1C(C)(C)Cc1cnc(Nc3ccc(N4CCN(C)CC4)cc3)nc1-2,-8.73% (active)
13,CC(C)Nc1cc(-c2c[nH]c(C(=O)N[C@H](CO)c3cccc(Cl)c3)c2)c(Cl)cn1,9.08% (active)
14,COc1ccc(Cc2cc(-c3ccccc3C)n[nH]c2=O)cc1,154%
15,CC(C)[C@@H]1CC[C@@H]2[C@@H]1[C@H](OC(=O)/C=C/c1ccccc1)[C@]1(C(C)C)C[C@@H](OC(=O)CO)[C@@]2(C)O1,80.3%
16,Cc1ncc(-c2ccnc(Nc3ccc(S(C)(=O)=O)cc3)n2)n1C(C)C,-47.7% (active)
17,C/C=C/C=N/NC(=S)Nc1ccccc1,96.5%
18,Cc1nn(-c2ccccc2)c2c1N=c1s/c(=C\c3cn(-c4ccccc4)nc3-c3ccc(Cl)cc3)c(=O)n1C(C)N2 (stereo not drawn),124%
19,COc1cc2c(cc1OCCCN1Cc3ccc(OCCCCC(=O)N4CCC(CCN5CCCC5)CC4)cc3C1)N=C(N)C21CCCC1,44%
